An excerpt weighted towards active compounds, which were near 12% of everything screened.
Sfp inh – Sfp phosphopantetheinyl transferase inhibition; Q9F4F7; Biochemical Sfp PPTase activity, qHTS; Potency, µM, for inactives: largest response in the series, negative = inhibition, hits mostly inhibitors; hit rate 3.5% among 310,000;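 further: the enzyme is Sfp with the accession as filed and its product quenches rhodamine fluorescence; 0% = enzyme reaction without inhibitor and -100% = no enzyme wells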
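Compounds were incubated with enzyme (final 15 nM) for 15 min at room temperature before substrate addition started the reaction. Fluorescence at 525 nm excitation, 598 nm emission was recorded immediately and after 30 minutes.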
JMJD2A Tudor inh – JMJD2A Tudor domain (human) inhibition. AlphaScreen JMJD2A-Tudor / H3K4me3 peptide binding. hit rate 4.4% among 390,000. AID 504339. Potency, µM (top dose mostly 114 µM), without a hit: at the highest dose activity change, negative = inhibition, hits mostly inhibitors; further: on the % scale 0 is the no-effect control and ±100 the full control effect; nearly all actives have a fitted effect of over 50% in size
BAZ2B block – blocks human BAZ2B; hit rate 4.4% among 360,000; Potency, µM (top dose mostly 114 µM), without a hit: at the highest dose activity change, negative = inhibition, most hits filed as inhibitors; Q9UIF8; AlphaScreen BAZ2B-H3K14Ac peptide displacement; further: on the % scale 0 is the no-effect control and ±100 the full control effect; nearly all actives have a fitted effect of over 60% in size
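BAZ2B 50 nM plus b-H3(5-23)K14Ac 50 nM, PBS pH 7.4/0.01% Tween-20, 30 min RT; compound added (max 110 uM), 30 min RT; streptavidin donor/Ni-chelate acceptor beads 10 ug/mL final, 20 min dark; AlphaScreen read.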
HP1b chromo inh – inhibitors of HP1-beta chromodomain binding to methylated histone tails. P83916. hit rate 0.56% among 390,000. Potency, µM (highest dose often 114 µM), for inactives: top-dose activity change, negative = inhibition, actives largely listed as inhibitors. AID 540317. AlphaScreen HP1-beta / biotin-H3K9me3 peptide binding; further: nearly all actives have a fitted effect of over 70% in size
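HP1-beta protein (50 nM final) preincubated 30 min at room temperature with biotinylated H3(1-18)K9me3 peptide (50 nM) in PBS pH 7.4, 0.01% Tween-20, then compound added for 30 min. AlphaScreen streptavidin donor/nickel chelate acceptor beads (10 ug/mL final), 30 min dark, luminescence read.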
G9a inh – blocks human histone lysine methyltransferase G9a; G9a H3K9 monomethylation, AlphaScreen, 2 h; AID 504332; hit rate 8.8% among 350,000; Q96KQ7; Potency, µM (doses to about 102 µM), for inactives: top-dose activity, negative = inhibition, hits mostly inhibitors; further: on the % scale 0 is the no-effect control and ±100 the full control effect; nearly all actives have a fitted effect of over 75% in size
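Step 1: enzyme (final 20 nM) with compound, 15 min RT. Step 2: substrate peptide 500 nM and SAM 20 uM, 2 h RT. Step 3: anti-H3K9me1 antibody and AlphaScreen beads, 10 min, then plate read.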
Active calls of the source: *; u = inconclusive; x = no result shown; [ ] = another dose, or the depositor's remark. The call rests on the fitted dose curve; in most records, active means well fitted curve in the direction sought with a large enough effect; inconclusive means small, poorly fitted or top-dose-only effect, or another doubt; inactive means no such curve, though single readings can be large; an effect the other way counts as inactive or inconclusive. Potency means the concentration at half of the fitted maximal effect.

SMILES	Sfp inh	JMJD2A Tudor inh	BAZ2B block	HP1b chromo inh	G9a inh
O=C(O)c1ccc(/C=N/n2c(C3CCCCC3)n[nH]c2=S)cc1	16%	3.5µM*	-14%	20%	10µM*
CC(=O)Oc1ccc(N2C(=O)C3C4C=CC(O4)C3C2=O)cc1 (configuration not stated)	35µM*	u	-28%	u	3.5µM*
Cc1cc(NC(=O)CN2C(=O)/C(=C/c3ccccc3F)SC2=S)no1	-8%	-23%	-2%	u	-1%
Cc1ccc(C(=O)O)cc1NC(=O)C1=CSCCO1	7%	14%	-7%	53%	50µM*
CCOC(=O)c1scc(-c2ccccc2)c1S(=O)(=O)Nc1ccc(N(C)C)cc1	x	14µM*	20µM*	u	4.5µM*
COC(=O)c1c(NC(=O)COC(=O)c2ccc(Cl)nc2)sc(C)c1C	x	-3%	-2%	26%	10%[0.501 µM]
Cn1c(-c2ccc(N)cc2)nc2ccccc21	7%	-14%	5%	29%	1%
CCCCN(C(=O)CSc1nnc(-c2ccc(OC)cc2)n1CC)c1c(N)n(Cc2ccccc2)c(=O)[nH]c1=O	16%	-14%	8%	14%	5%[59 µM]
CCN1CCN(C(c2ccc(SC)cc2)c2c(O)cc(C)n(Cc3ccco3)c2=O)CC1 (configuration not stated)	x	79µM*	-13%	-13%[57 µM]	u
O=C(Cn1nnc(-c2ccccc2)n1)N=Nc1c(O)[nH]c2ccccc12	89µM*	-16%	-3%	14%	-1%[59 µM]
COC(=O)/C(C(C)=O)=C(/C=C/C=C/N(C)C)N(C)C	-6%	u	-34%	1%	u
CC1=C(C#N)C(=O)NC(=O)/C1=C\c1ccc(-c2ccc(C)cc2[N+](=O)[O-])o1	50µM*	32µM*	45µM*	u	18µM*
O=c1[nH]c(=S)[nH]c2scc(-c3ccc(Br)cc3)c12	x	-22%	x	-14%	x
CCC(=O)Oc1c(Sc2ccc(Cl)cc2)c(C)nn1-c1ccccc1	x	-22%	1%	30%	2.8µM*
Cc1ccc(C(=O)Oc2c(S(=O)(=O)c3ccccc3)c(C)nn2-c2ccccc2)cc1	x	14µM*	u	6%	u
Cc1c(Cl)cccc1NC(=O)CN1C(=O)COc2ccc(S(=O)(=O)N3CCOCC3)cc21	x	-20%	-13%	21%	-1%[59 µM]
CC(C)NC(=O)N1CC[C@@]2(CCCN(S(=O)(=O)c3ccccc3)C2)C1	2%	x	x	x	18%[12.7 µM]
N#Cc1ccc(S(=O)(=O)N2CCN(S(=O)(=O)c3ccc4c(c3)OCCO4)CC2)cc1	x	-2%	x	x	x
O=c1[nH]c(SCc2n[nH]c(=S)n2-c2ccccc2)nc2sc3c(c12)CCC3	u	56µM*	-33%	-8%	2µM*
COC(=O)C1=C(C)NC(=O)NC1c1ccc(-c2ccccc2Cl)o1 (configuration not stated)	-20%	-23%[11.4 µM]	11%	-10%	u
CCN(CC)CCN1C(=O)C(=O)/C(=C(/O)c2c(C)[nH]c(C(=O)OC)c2C)C1c1ccc(OC)cc1 (configuration not stated)	-6%	-23%	-9%	16%	79µM*
Cc1ccc(C)c2c1NC(C(=O)O)C1CC=CC21 (configuration not stated)	x	20µM*	x	22µM*	x
Cc1ccccc1-c1noc(-c2cccnc2N(C)Cc2ccc(Cl)cc2)n1	x	-9%	-1%	34%	-8%[59 µM]
Cc1c(C(=O)Nc2ccccc2[N+](=O)[O-])csc1-c1ccccc1	1%	u	11µM*	28µM*	25µM*
Cc1cc(C)nc(SCC(=O)NNS(=O)(=O)c2ccc(C#N)cc2)n1	x	45µM*	56µM*	u	7.9µM*
SMILES	Sfp inh	JMJD2A Tudor inh	BAZ2B block	HP1b chromo inh	G9a inh
CCNc1ncc2nc(-c3cn(C)c4ccccc34)c(=O)n(C[C@H]3CCCO3)c2n1	14%	x	x	x	4%[0.501 µM]
COc1cc(Cl)c(C)cc1NC(=O)CC1Oc2ccccc2NC1=O (configuration not stated)	x	-24%	-10%	10%	-21%[59 µM]
COc1ccc(-c2nc(CSCC(=O)NCCc3ccc(C)cc3)c(C)o2)cc1OC	x	-30%	u	28%	u
O=C(COC(=O)c1ccccc1)NCCC1=CCCCC1	17%	-13%	0%	11%	0%
CO[C@@H]1COC(=O)C/C=C\[C@H](C)[C@H](OC)COC(=O)[C@H]2CCCN2C(=O)C/C=C\[C@H]1C	13%	x	x	x	x
CC1CCN(CCOc2cc(Cl)ccc2Cl)CC1	-14%	3.5µM*	50µM*	u	u
CCCCCCN1C2=NCCN2c2ccccc21	2%	-3%	-6%	23%	u
CNC(=S)N(CCc1c(C)[nH]c2ccc(C)cc12)Cc1cccnc1	5%	-28%	u	9%	79µM*
C/C(=N\NC(=S)NC1CCCCC1)c1ccc(O)cc1	79µM*	u	u	u	35µM*
CCc1ccccc1NC(=O)c1cc(-c2ccc(OC)cc2)on1	20%	-10%	0%	36%	3%
COc1cccc(/C=N/n2c(-c3ccco3)nc3ccccc3c2=O)c1	-5%	-15%	-5%	23%	4%[59 µM]
CN(Cc1ccc(N(C)C)cc1)C(=O)c1cc2ccccc2o1	-1%	50µM*	32µM*	u	40µM*
O=C1C=CC2=C3c4cc(O)c(O)cc4C[C@]3(O)COC2=C1	-109%	x	x	x	u
Cn1c(=O)c2c([nH]c(=S)n2Cc2ccc(Cl)cc2)n(C)c1=O	20µM*	5.6µM*	22µM*	u	1.3µM*
CC(=O)Nc1ccc(NC(=O)CSc2ccc(-c3ccco3)nn2)cc1	45µM*	u	u	6%	28µM*
CC(=O)c1cc(NC(=O)c2ccc(C)cc2)c(=O)oc1C	u	20µM*	-19%	-23%	18µM*
COC(=O)[C@@H]1CCCN1C(=O)[C@@H](C)CO	1%	x	x	x	x
CC1(C)O[C@@H]2[C@H](O1)[C@@H](COS(=O)(=O)O)O[C@H]2n1c(=S)[nH]c2c(=O)[nH]c(N)nc21	x	20µM*	-6%	-24%	13%[2.33 µM]
CN(C)Cc1ccccc1-c1ccc2ncnc(NC3CC3)c2c1	-8%	x	x	x	x
CC1CN(S(=O)(=O)c2cccc(C(=O)NCC3COc4ccccc4O3)c2)CC(C)O1 (configuration not stated)	x	-9%	0%	28%	u
C[C@H]1COC(=O)CC/C=C\C[C@H](CC(=O)N(CCO)Cc2ccccc2)C(=O)N1	x	-18%	x	34%	x
Cc1ccc(CNC(=O)CCS(=O)(=O)c2ccc3c(c2)oc(=O)n3C)cc1	10%	-2%	-14%	86%	49%
O=C(O)/C=C/C(=O)Nc1ccccc1SC(F)(F)C(F)(F)C(F)(F)F	u	u	-19%	28%	45µM*
CCc1cccc(NC(=O)c2cc(S(=O)(=O)N3CCCCCC3)cn2C)c1	x	-14%	2%	6%[57 µM]	6%[59 µM]
CCN1CCN(c2ccc(S(=O)(=O)N3CCOCC3)cc2NC(=O)c2ccc(Cl)cc2Cl)CC1	x	-16%	-4%	16%	13µM*
Cc1nn(-c2ccc(N3CCCC3)nn2)c(C)c1CCC(=O)N1CCN(c2ccc(F)cc2)CC1	x	-15%	u	110%	10%[59 µM]
COc1ccc(C(=O)/C(C#N)=N/Nc2ccccc2[N+](=O)[O-])cc1	8%	-23%	-29%	11%	u
